Unmarked numbers belong to inactive results. The source made the active and inactive calls. No stated cut-off is given here; in the data, active means remaining activity below about 50%; inactive means the rest.
What follows are molecules tested against Phospholipase D2 (Homo sapiens) (UniProt O14939) (assay: cellular phospholipase D2 activity inhibition – cell-based, HEK293, single concentration (AID 602143;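 further: tested at 200 nM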)). Conditions: HEK293 cellular PLD2 activity, percent of control; hits give low values.
Phospholipase D2 (Homo sapiens), sequence (O14939 whole entry, looked up): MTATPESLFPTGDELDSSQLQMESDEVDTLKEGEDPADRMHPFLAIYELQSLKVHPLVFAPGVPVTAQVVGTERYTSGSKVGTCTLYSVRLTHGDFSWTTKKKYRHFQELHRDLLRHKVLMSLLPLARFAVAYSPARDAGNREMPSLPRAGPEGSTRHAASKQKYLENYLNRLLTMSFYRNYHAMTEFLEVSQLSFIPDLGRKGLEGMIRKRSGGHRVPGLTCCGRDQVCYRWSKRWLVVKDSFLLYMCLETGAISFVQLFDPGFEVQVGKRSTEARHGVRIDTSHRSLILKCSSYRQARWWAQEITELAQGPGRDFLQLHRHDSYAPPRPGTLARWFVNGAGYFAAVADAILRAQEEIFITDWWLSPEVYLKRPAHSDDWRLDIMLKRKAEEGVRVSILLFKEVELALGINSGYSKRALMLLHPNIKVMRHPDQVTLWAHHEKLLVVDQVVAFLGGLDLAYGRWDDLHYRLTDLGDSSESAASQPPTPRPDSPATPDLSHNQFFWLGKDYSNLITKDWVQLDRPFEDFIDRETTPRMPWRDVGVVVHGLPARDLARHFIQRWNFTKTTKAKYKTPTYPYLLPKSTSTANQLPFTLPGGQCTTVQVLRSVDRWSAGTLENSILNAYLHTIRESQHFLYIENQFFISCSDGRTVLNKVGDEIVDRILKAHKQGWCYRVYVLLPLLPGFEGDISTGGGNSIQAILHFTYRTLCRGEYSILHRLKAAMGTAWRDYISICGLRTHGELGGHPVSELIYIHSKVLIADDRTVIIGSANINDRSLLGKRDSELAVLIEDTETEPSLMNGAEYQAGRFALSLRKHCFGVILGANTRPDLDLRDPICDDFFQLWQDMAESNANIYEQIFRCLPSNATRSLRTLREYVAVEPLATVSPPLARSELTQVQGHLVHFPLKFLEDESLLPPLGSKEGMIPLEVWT
Phospholipase D2 (Homo sapiens), sequence (O14939 whole entry, looked up): as above

SMILES | remaining activity
C[C@@H](CN1CCC(n2c(=O)[nH]c3ccccc32)CC1)NC(=O)c1ccco1 | 97.1%
NC1(CN2CCC(n3c(=O)[nH]c4cc(Cl)ccc43)CC2)CCCC1 (tested in a mixture with another compound) | 94.3%
O=C(NCCN1CCC(n2c(=O)[nH]c3ccccc32)CC1)NCc1cccc(F)c1 | 101%
O=C(NCCN1CCN(c2ccncc2)CC1)c1cc2ccccc2s1 | 90.5%
O=C(NCCN1CCC(n2c(=O)[nH]c3ccccc32)CC1)Nc1cccc(C(F)(F)F)c1 | 131%
CC(C(=O)NCCN1CCC(n2c(=O)[nH]c3ccccc32)CC1)(c1ccccc1)c1ccccc1 | 65.3%
COc1cccc(N2CCN(CCNC(=O)c3ccc(C)cc3)CC2)c1 | 97.6%
O=C(NCCN1CCC(n2c(=O)[nH]c3cc(I)ccc32)CC1)C1CC1c1ccccc1 (stereo not drawn) | 57.2%
C[C@@H](CN1CCC(n2c(=O)[nH]c3ccccc32)CC1)NC(=O)c1ccc[nH]1 | 39.9% (active)
O=C(NCCN1CCC(n2c(=O)[nH]c3ccccc32)CC1)c1ccc2c(c1)CCCC2 | 96.1%
O=C(NCCN1CCC(n2c(=O)[nH]c3ccccc32)CC1)c1ccc(-c2ccccc2)o1 | 68.6%
C[C@@H](CN1CCC(n2c(=O)[nH]c3cc(-c4ccc(C(F)(F)F)cc4)ccc32)CC1)NC(=O)[C@H]1C[C@@H]1c1ccccc1 | 70.9%
O=C1c2ccccc2C(=O)N1CCCN1CCC(n2c(=O)[nH]c3cc(Cl)ccc32)CC1 | 74.6%
